The whole screen tested about 1,900 compounds, of which about 1,600 (84%) were called active.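 The calls were made as follows: active = mean activation above a set limit taken from the primary screen (cut at about 8% in these data); inactive = the rest.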 The set was probably picked from earlier hits. Only a sample is shown.
Test: FXN GAA850 promoter activators in reporter cells, confirmation, cell-based, luminescence, HEK293 lucGAA850, triplicate (AID 588351);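 also: 0% = DMSO wells and 100% = 10 µM SAHA wells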
Conditions: HEK293 lucGAA850 FXN promoter luciferase reporter, 24 h; at 6 µM; stronger effect = higher value; 100% = activation by SAHA

Q: With `O=C(CC1NCCc2ccccc21)Nc1cccc(Cl)c1` (centres undefined) as the compound, how does the activation read?
A: 26.7% (active)

Q: With `COc1ccc(/C=C/C(=O)Nc2ccc(C34CC5CC(CC(O)(C5)C3)C4)cc2)cc1OC` as the compound, how does the activation read?
A: 44.5% (active)

Q: Which activation does the source give for `COc1ccc(-n2cc(-c3ccccc3)c3c(=S)nc[nH]c32)cc1` here?
A: 11% (active)

Q: With `CC(C)(C)c1ccc(C(=O)NCc2ccco2)cc1` as the compound, how does the activation read?
A: 44.1% (active)

Q: Which activation does the source give for `CC(C)(C)C(=O)c1cnc(Nc2ccccc2)s1` here?
A: 49.2% (active)

Q: Which activation does the source give for `O=C(Nc1nnc(S(=O)(=O)N2CCCCCC2)s1)c1cccc(Br)c1` here?
A: 16.8% (active)

Q: For `CCOC(=O)c1cc2c(=O)n3ccccc3nc2n(CC(C)C)c1=NC(=O)c1c(-c2c(F)cccc2Cl)noc1C`, which activation is on record?
A: 3.22% (inactive)

Q: Which activation does the source give for `CC1CCc2sc3nc(N4CCN(CCO)CC4)n4ncnc4c3c2C1` (centres undefined) here?
A: 21.9% (active)

Q: For `COc1cccc(Nc2nc(N)c([N+](=O)[O-])c(NCc3ccco3)n2)c1`, which activation is on record?
A: 22.8% (active)

Q: For `CC[C@@]12C(=O)N(c3ccccc3)C(=O)N1[C@H](c1ccc(Br)cc1)[C@@H]1C(=O)N(C(C)(C)C)C(=O)[C@@H]12`, which activation is on record?
A: 11.1% (active)

Q: For `CNc1nc(Nc2ccc(C)c(Cl)c2)nc(N)c1[N+](=O)[O-]`, which activation is on record?
A: 71% (active)

Q: Which activation does the source give for `CC1(C(=O)N/N=C/c2cc3c(cc2Br)OCO3)CC1(Br)Br` (centres undefined) here?
A: 15.3% (active)

Q: For `CCOc1ccc(N2C(=O)CC(N(CCc3ccc(OC)c(OC)c3)C(=S)Nc3ccccc3)C2=O)cc1` (centres undefined), which activation is on record?
A: 9.64% (active)

Q: For `N#CC1=C(SCc2ccc(C#N)cc2)N=C(N)C(c2nc(-c3ccccc3)cs2)C12CCCCC2` (centres undefined), which activation is on record?
A: 17.6% (active)

Q: Which activation does the source give for `CCC1(CC)Cc2ccccc2-c2nc(CCl)[nH]c(=O)c21` here?
A: 1.84% (inactive)

Q: For `Cc1nnc(Sc2nc3c(c(=O)[nH]c(=O)n3C)n2Cc2ccccc2)s1`, which activation is on record?
A: 5.05% (inactive)

Q: Which activation does the source give for `CC1(C(=O)NCc2cccc3ccccc23)CCN1Cc1ccc(-c2ccccc2)o1` (centres undefined) here?
A: 11.9% (active)

Q: Which activation does the source give for `COc1ccc(Cl)cc1NC(=O)CN(C)C(=O)CCCc1c[nH]c2ccccc12` here?
A: 9.95% (active)

Q: Which activation does the source give for `COc1ccc(C2Nc3ccccc3C(=O)N2c2ccc(Cl)cc2)cc1Cn1cc([N+](=O)[O-])cn1` (centres undefined) here?
A: 26.8% (active)

Q: Which activation does the source give for `CN(C)[C@@H]1C(=O)C(C(N)=O)=C(O)[C@@]2(O)C(=O)C3=C(O)c4c(O)ccc(Cl)c4[C@@H](O)[C@H]3C[C@@H]12` here?
A: 15.3% (active)

Q: Which activation does the source give for `CN1C(=O)/C(=C\c2cc(Br)cs2)c2ccccc21` here?
A: 38.3% (active)

Q: Which activation does the source give for `O=c1oc2ccccc2cc1-c1csc(Nc2ccc(O)cc2)n1` here?
A: 44.3% (active)

Q: Which activation does the source give for `CCCCNC(=O)N(O)C1N(/N=C/c2ccccc2O)C(=S)SC1(C)C` (centres undefined) here?
A: 14.1% (active)

Q: Which activation does the source give for `CCC(=O)NC(=Nc1nc2ccccc2s1)NC(=O)CC` here?
A: 38.4% (active)

Q: For `CCOC(=O)c1cc2cc(C)ccc2[nH]1`, which activation is on record?
A: 29.5% (active)

Q: With `CN(C)CCNC(=O)c1ccc(Cl)c2cc3ccccc3nc12` as the compound, how does the activation read?
A: 130% (active)

Q: For `CN(C(=O)c1cc2c(=O)n3ccccc3nc2s1)C1CCCCC1`, which activation is on record?
A: 37.7% (active)

Q: With `CCCCc1ccc(NC(=S)N2CCCC(CO)C2)cc1` (centres undefined) as the compound, how does the activation read?
A: 33.8% (active)

Q: For `COc1ccccc1C1=Nc2cccc3cccc(c23)N1`, which activation is on record?
A: 7.84% (active)

Q: For `Cc1c(-c2ccccc2)nc(N)c(C#N)c1-c1cccs1`, which activation is on record?
A: 14.5% (active)

Q: For `CSc1nc(N)c(C#N)c(-c2ccccc2Cl)c1C#N`, which activation is on record?
A: 21.1% (active)

Q: For `COC(=O)[C@@]1(C)[C@H]2C(=O)N(Cc3ccccc3)C(=O)[C@H]2[C@H]2CN=C(SCC3CC3)N21`, which activation is on record?
A: 12.3% (active)

Q: For `Cc1noc(C)c1-c1ccc2ncnc(NC(C)c3ccco3)c2c1` (centres undefined), which activation is on record?
A: 20.1% (active)

Q: For `O=C(NC1CCCC1)c1cc(-c2ccccc2)on1`, which activation is on record?
A: 67.8% (active)

Q: Which activation does the source give for `CC[C@]1(C(=O)OC)[C@H]2C(=O)N(Cc3ccccc3)C(=O)[C@H]2[C@H]2CN=C(SCc3ccc(C#N)cc3)N21` here?
A: 11% (active)

Q: Which activation does the source give for `CC(C)c1cc(C(=O)N/N=C/C(Br)=C/c2ccccc2)n[nH]1` here?
A: 15.8% (active)

Q: For `COc1cc(C#Cc2ccc3cc(CCCO)oc(=O)c3c2)cc(OC)c1`, which activation is on record?
A: 44.9% (active)

Q: Which activation does the source give for `Fc1ccccc1/C=N/Nc1cc(N2CCCCC2)ncn1` here?
A: 43.1% (active)

Q: For `CC(C)CCC(C)NC(=O)c1ccc2nccnc2c1` (centres undefined), which activation is on record?
A: 25.6% (active)

Q: With `Cc1cc(C)nc(S/C=C/C(=O)c2ccccc2)n1` as the compound, how does the activation read?
A: -19% (inactive)

Q: With `COc1ccc2[nH]c(=O)c(CN(Cc3nnnn3CCc3ccccc3)CC3CCCO3)cc2c1` (centres undefined) as the compound, how does the activation read?
A: 5.82% (inactive)

Q: With `COc1ccc(-c2csc(Nc3ccc(O)cc3)n2)cc1` as the compound, how does the activation read?
A: 40.1% (active)

Q: For `CCOc1ccc(Nc2oc(Cc3ccccc3)nc2C#N)cc1`, which activation is on record?
A: 32.1% (active)

Q: With `N#CCSc1nc2ccccc2c(=O)n1-c1ccccc1` as the compound, how does the activation read?
A: 16.2% (active)

Q: Which activation does the source give for `CC1(Cc2cccc(C#N)c2)C(=O)Nc2ccc(-c3cccc(C(F)(F)F)c3)cc21` (centres undefined) here?
A: 10.7% (active)

Q: Which activation does the source give for `Cc1ccc2cc(/C=N/Nc3ccc(C(=O)O)cc3)c(Cl)nc2c1` here?
A: 44.5% (active)

Q: For `COc1ccc(NC(=O)CSc2nc(SC)ns2)c(OC)c1`, which activation is on record?
A: 40.6% (active)

Q: With `C=C1c2c(Cl)ccc(O)c2C(O)=C2C(=O)[C@]3(O)C(O)=C(C(N)=O)C(=O)[C@@H](N(C)C)[C@@H]3[C@@H](O)C12` (some centres undefined) as the compound, how does the activation read?
A: 15.5% (active)

Q: With `O=C(N/N=C/C=C/c1ccco1)c1cccs1` as the compound, how does the activation read?
A: 31.4% (active)

Q: Which activation does the source give for `O=C(COc1ccc(Cl)cc1Cl)NCCCNC(=O)c1cnccn1` here?
A: 7.43% (inactive)

Q: For `Cn1c(CCN2CCCCCC2)nc2cc(NC(=O)Nc3ccccc3)ccc21`, which activation is on record?
A: 32.6% (active)

Q: For `O=C(CN(c1cc(C(F)(F)F)ccc1Cl)S(=O)(=O)c1ccccc1)NCc1cccnc1`, which activation is on record?
A: 8.52% (active)

Q: Which activation does the source give for `COCCn1c(=NC(=O)c2ccccc2[N+](=O)[O-])sc2cc(S(C)(=O)=O)ccc21` here?
A: 23.4% (active)

Q: With `C[C@@]12C(=O)N(c3cccc(Br)c3)C(=O)N1[C@H](c1ccc(Cl)cc1)[C@@H]1C(=O)N(C3CCCCC3)C(=O)[C@@H]12` as the compound, how does the activation read?
A: 5.12% (inactive)

Q: With `CC(C)c1ccc(NS(=O)(=O)c2cn(C)c(=O)n(C)c2=O)cc1` as the compound, how does the activation read?
A: 5.44% (inactive)

Q: For `Cc1ccc(C(=O)NNc2ncnc3ccccc23)cc1`, which activation is on record?
A: 25.9% (active)

Q: For `CC(Sc1nc2c([nH]c3ccccc32)c(=O)n1C)c1ccccc1` (centres undefined), which activation is on record?
A: 16.1% (active)

Q: With `Cc1cc(OCc2cc(C(=O)NCc3cc(C(C)C)no3)no2)cc(C)c1Cl` as the compound, how does the activation read?
A: 30.7% (active)

Q: With `Cc1cc(=O)oc(C)c1C(=O)NCc1ccc(F)cc1` as the compound, how does the activation read?
A: 4.06% (inactive)

— PubChem BioAssay AID588351 (The Scripps Research Institute Molecular Screening Center, 2011)
